Experimental data from PubChem BioAssay AID1159580 (chemical genetic matrix, 2015).
Among all 5,500 compounds or so, about 2,000 (36%) were called active. Roughly 18% stayed inconclusive and do not appear here. No stated cut-off is given here; in the data, active means normalized growth mostly below about 0.91 (no sharp cut-off); inconclusive means no clear call, values can overlap the other calls; inactive means mostly above about 0.92. The list shows a part of the results. *1 amine or outer side, *2 acyl side, *3 side chain or, on linkers, in order; H or OH if unused. Where a SMILES comes first, the peptide text is derived from it. Bridges are numbered along the chain shown (N, C = ends). [ ]: non-standard residue; d: D form. The star is where a group is joined. ξ: configuration not given here. ΔAla(E,3-NHCONH2) = NC(=O)N/C=C(/N)C(=O)O; X2 = NC1=NCCC(C(N[*:1])C(=O)[*:2])N1; ξβ3hOrn = NCCCC(N)CC(=O)*; Dap = NC[CH](N)C(=O)O

Assay: chemical genetic growth profiling, strain panel (AID 1159580);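 further: tested at 20 µM; growth read once vehicle control cultures reached saturation at 30 °C; 1 = growth at the plate median or of vehicle wells; lower values mean less growth of the strain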
Conditions: growth OD

Measured: normalized growth

NCCCC(N)CC(=O)NCC1NC(=O)C(CO)NC(=O)C(N)CNC(=O)C(C2CCN=C(N)N2)NC(=O)/C(=C\NC(N)=O)NC1=O (stereo not drawn) (H-[Dap]S[Dap](ξβ3hOrn)[ΔAla(E,3-NHCONH2)][X2]; lactam 1-C; configuration not given here)
inactive: S. cerevisiae deletion strains, locus YJR066W, strain TOR1, hits give low values 0.98 | S. cerevisiae deletion strains, locus YKL009W, strain mrt4, hits give low values 1.03 | S. cerevisiae deletion strains, locus YKL068W, hits give low values 1.01 | S. cerevisiae deletion strains, locus YKL085W, strain MDH1 (second series), hits give low values 1 | S. cerevisiae deletion strains, locus YKL085W, strain MDH1, hits give low values 1 | S. cerevisiae deletion strains, locus YKL160W, strain elf1, hits give low values 1.02 | S. cerevisiae deletion strains, locus YKR001C, strain vps1, hits give low values 1.01 | S. cerevisiae deletion strains, locus YKR026C, strain gcn3, hits give low values 1.01 | S. cerevisiae deletion strains, locus YKR091W, strain srl3, hits give low values 1 | S. cerevisiae deletion strains, locus YLL001W, strain dnm1, hits give low values 1.04 | S. cerevisiae deletion strains, locus YLL026W, hits give low values 1.04 | S. cerevisiae deletion strains, locus YLL041C, strain sdh2, hits give low values 1.02 | S. cerevisiae deletion strains, locus YLR027C, strain aat2, hits give low values 1.05 | S. cerevisiae deletion strains, locus YLR039C, strain RIC1, hits give low values 1.01 | S. cerevisiae deletion strains, locus YLR058C, strain SHM2, hits give low values 1.01 | S. cerevisiae deletion strains, locus YLR102C, strain apc9, hits give low values 1.02 | S. cerevisiae deletion strains, locus YLR113W, strain HOG1, hits give low values 1.05 | S. cerevisiae deletion strains, locus YLR221C, strain rsa3, hits give low values 0.993 | S. cerevisiae deletion strains, locus YLR258W, strain gsy2, hits give low values 1 | S. cerevisiae deletion strains, locus YLR262C, strain YPT6 (second series), hits give low values 1.03 | S. cerevisiae deletion strains, locus YLR262C, strain YPT6, hits give low values 1.04 | S. cerevisiae deletion strains, locus YLR268W, strain sec22, hits give low values 1.03 | S. cerevisiae deletion strains, locus YLR320W, strain mms22, hits give low values 0.989 | S. cerevisiae deletion strains, locus YLR330W, strain CHS5, hits give low values 1 | S. cerevisiae deletion strains, locus YLR342W, strain FKS1 (second series), hits give low values 1.01 | S. cerevisiae deletion strains, locus YLR342W, strain FKS1, hits give low values 1.03 | S. cerevisiae deletion strains, locus YLR357W, strain rsc2, hits give low values 1 | S. cerevisiae deletion strains, locus YLR370C, strain arc18, hits give low values 1.04 | S. cerevisiae deletion strains, locus YLR371W, strain rom2, hits give low values 0.999 | S. cerevisiae deletion strains, locus YLR384C, strain iki3, hits give low values 1.02 | S. cerevisiae deletion strains, locus YLR418C, strain cdc73, hits give low values 0.995 | S. cerevisiae deletion strains, locus YML016C, strain PPZ1, hits give low values 1 | S. cerevisiae deletion strains, locus YML032C, strain rad52, hits give low values 1.02 | S. cerevisiae deletion strains, locus YML120C, strain ndi1, hits give low values 1.05 | S. cerevisiae deletion strains, locus YML124C, strain tub3, hits give low values 1.01 | S. cerevisiae deletion strains, locus YMR058W, strain fet3, hits give low values 1.03 | S. cerevisiae deletion strains, locus YMR078C, strain ctf18, hits give low values 1.03 | S. cerevisiae deletion strains, locus YMR125W, strain sto1, hits give low values 0.993 | S. cerevisiae deletion strains, locus YMR129W, hits give low values 1.02 | S. cerevisiae deletion strains, locus YMR205C, strain PFK2, hits give low values 1.04 | S. cerevisiae deletion strains, locus YMR223W, strain ubp8, hits give low values 1.03 | S. cerevisiae deletion strains, locus YMR231W, strain pep5, hits give low values 1 | S. cerevisiae deletion strains, locus YMR263W, strain SAP30, hits give low values 1 | S. cerevisiae deletion strains, locus YMR307W, strain GAS1, hits give low values 1.06 | S. cerevisiae deletion strains, locus YNL067W, strain RPL9B, hits give low values 1.01 | S. cerevisiae deletion strains, locus YNL071W, strain lat1, hits give low values 0.994 | S. cerevisiae deletion strains, locus YNL183C, strain NPR1, hits give low values 0.988 | S. cerevisiae deletion strains, locus YNL209W, strain ssb2, hits give low values 0.998 | S. cerevisiae deletion strains, locus YNL233W, strain BNI4, hits give low values 0.974 | S. cerevisiae deletion strains, locus YNL248C, strain rpa49, hits give low values 0.98 | S. cerevisiae deletion strains, locus YNL250W, strain rad50, hits give low values 1.02 | S. cerevisiae deletion strains, locus YNL271C, strain bni1, hits give low values 1.03 | S. cerevisiae deletion strains, locus YNL298W, strain CLA4, hits give low values 1.03 | S. cerevisiae deletion strains, locus YNL307C, strain MCK1, hits give low values 1.03 | S. cerevisiae deletion strains, locus YNL322C, strain KRE1 (second series), hits give low values 1.02 | S. cerevisiae deletion strains, locus YNL322C, strain KRE1, hits give low values 1 | S. cerevisiae deletion strains, locus YNR049C, strain mso1, hits give low values 1.01 | S. cerevisiae deletion strains, locus YNR052C, strain pop2, hits give low values 1.01 | S. cerevisiae deletion strains, locus YOL012C, strain htz1 2.02 | S. cerevisiae deletion strains, locus YOL147C, strain pex11, hits give low values 1.01 | S. cerevisiae deletion strains, locus YOR001W, strain rrp6, hits give low values 1.03 | S. cerevisiae deletion strains, locus YOR061W, strain CKA2, hits give low values 1.01 | S. cerevisiae deletion strains, locus YOR069W, strain VPS5, hits give low values 1 | S. cerevisiae deletion strains, locus YOR070C, strain gyp1, hits give low values 0.994 | S. cerevisiae deletion strains, locus YOR080W, strain dia2, hits give low values 1.03 | S. cerevisiae deletion strains, locus YOR083W, strain WHI5, hits give low values 1.02 | S. cerevisiae deletion strains, locus YOR106W, strain vam3, hits give low values 1.04 | S. cerevisiae deletion strains, locus YOR136W, strain idh2, hits give low values 1.01 | S. cerevisiae deletion strains, locus YOR144C, strain elg1, hits give low values 1.02 | S. cerevisiae deletion strains, locus YOR184W, strain ser1, hits give low values 1.02 | S. cerevisiae deletion strains, locus YOR231W, strain MKK1, hits give low values 1.03 | S. cerevisiae deletion strains, locus YOR265W, strain rbl2, hits give low values 1.02 | S. cerevisiae deletion strains, locus YOR270C, strain vph1, hits give low values 1.09 | S. cerevisiae deletion strains, locus YOR290C, strain snf2, hits give low values 0.981 | S. cerevisiae deletion strains, locus YOR316C, strain cot1, hits give low values 1.05 | S. cerevisiae deletion strains, locus YPL051W, strain arl3, hits give low values 1.01 | S. cerevisiae deletion strains, locus YPL055C, strain LGE1, hits give low values 1.03 | S. cerevisiae deletion strains, locus YPL078C, strain atp4, hits give low values 1.06 | S. cerevisiae deletion strains, locus YPL106C, strain sse1, hits give low values 0.997 | S. cerevisiae deletion strains, locus YPL240C, strain hsp82, hits give low values 1.01 | S. cerevisiae deletion strains, locus YPL256C, strain CLN2, hits give low values 1.04 | S. cerevisiae deletion strains, locus YPR119W, strain clb2, hits give low values 1 | S. cerevisiae deletion strains, locus YPR141C, strain kar3, hits give low values 1.01 | S. cerevisiae deletion strains, locus YPR163C, strain tif3, hits give low values 1.02 | S. cerevisiae deletion strains, locus YPR167C, strain met16, hits give low values 1.01 | S. cerevisiae deletion strains, strain wtn01, hits give low values 1.04 | S. cerevisiae strains, strain wild type, hits give low values 1
